Compound activity from PubChem BioAssay.
This is a sample that favours compounds with a hit; in the whole collection about 3.2% have one here.
AMA1-RON2 inh = inhibitors of Plasmodium falciparum AMA1-RON2 interaction. AlphaScreen AMA1-biotinylated RON2 peptide binding. Potency, µM (top dose mostly 58.2 µM), for the others: at the highest dose activity change, negative = inhibition, usual class: inhibitors. 360,000 tested, 0.2% active;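 note: 0% = vehicle wells and -100% = peptide control; nearly all actives have a fitted effect of over 45% in size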
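AMA1 (3D7) with his tag at 25 nM final met compounds first, then biotinylated RON2 peptide at 25 nM; detection used donor plus acceptor beads, 10 µg/mL apiece, read by AlphaScreen after 30 min at room temperature.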
AmpC inh detg = inhibitors of E. coli AmpC beta-lactamase with detergent; AID 485294; Potency, µM (highest dose often 114 µM), inactives show at the highest dose activity change, negative = inhibition, actives largely listed as inhibitors; AmpC hydrolysis of nitrocefin, absorbance 480 nm, 0.01% Triton; P00811; 370,000 tested, 0.041% active;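 note: 0% = no-compound wells and -100% = no-enzyme wells; nearly all actives have a fitted effect of over 25% in size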
Target sequence (P00811 whole entry, looked up): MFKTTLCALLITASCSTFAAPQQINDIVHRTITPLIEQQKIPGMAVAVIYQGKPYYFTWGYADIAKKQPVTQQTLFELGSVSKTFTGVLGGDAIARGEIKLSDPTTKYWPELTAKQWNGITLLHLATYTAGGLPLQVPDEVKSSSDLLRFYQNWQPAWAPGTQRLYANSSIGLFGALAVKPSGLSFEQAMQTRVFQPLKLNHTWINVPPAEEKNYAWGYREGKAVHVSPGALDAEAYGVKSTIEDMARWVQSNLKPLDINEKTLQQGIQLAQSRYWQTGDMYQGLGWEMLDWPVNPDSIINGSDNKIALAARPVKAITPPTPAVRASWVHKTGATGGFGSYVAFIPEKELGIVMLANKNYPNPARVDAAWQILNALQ
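AmpC (5.3 nM in the dispensed reagent) in 20 mM phosphate pH 7.0 with 0.01% (detergent screen) or 0.0001% Triton X-100 was preincubated with compounds for 15 min at room temperature. Nitrocefin was then added from an 800 uM solution, and hydrolysis was followed at 480 nm.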
AmpC no deterg = AmpC beta-lactamase inhibition without detergent | Potency, µM (titrated, usually from 57.1 µM), inactives show at the highest dose activity change, negative = inhibition, hits mostly inhibitors | 330,000 tested, 0.52% active | P00811 | AmpC nitrocefin hydrolysis, absorbance 480 nm, 0.0001% Triton | AID 485341;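 note: plate controls were no compound for no effect and no enzyme for full effect; nearly all actives have a fitted effect of over 20% in size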
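20 mM phosphate pH 7.0 + 0.01% (detergent screen) or 0.0001% Triton X-100; 5.3 nM AmpC reagent; cpd preinc 15 min RT; nitrocefin (800 uM stock) to start; A480 q20 s × 4 min; Activity was normalised to no-enzyme and no-compound control wells.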
Sm TGR block = blocks Schistosoma mansoni thioredoxin glutathione reductase. Q962Y6. purified TGR, DTNB reduction, TNB absorbance 405 nm. Potency, µM (highest dose often 114 µM), without a hit: top-dose activity change, negative = inhibition, hits mostly inhibitors. 360,000 tested, 3% active. AID 485364; note: nearly all actives have a fitted effect of over 60% in size
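Kinetic colorimetric format: TGR-catalysed, NADPH-driven DTNB reduction monitored via TNB absorbance. Enzyme dispensed at 20 nM; compound exposure 15 min at room temperature before reaction start.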
RE007 growth inh = less growth of the S. pombe RE007 Vpr strain; S. pombe RE007 Vpr strain, BacTiter-Glo ATP luminescence, 24 h; Potency, µM (highest dose often 92.2 µM), inactives show top-dose activity change, negative = less growth, hits mostly inhibitors; 360,000 tested, 0.21% active; active = well fitted falling curve with a large enough effect; inconclusive = small, poorly fitted or top-dose-only effect; inactive = no such curve, though single readings can be large or run the other way; note: nearly all actives have a fitted effect of over 50% in size
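Fission yeast strain RE007, carrying one chromosomally integrated HIV-1 vpr copy, was seeded at OD 0.01 in PMG+AL medium with 23 nL pinned compound. After 24 h at 30 °C and 99% humidity, viability was read by BacTiter-Glo luminescence.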
An asterisk follows results filed as active; ? = inconclusive; · = no result shown; [ ] = dose if it differs, or a comment. Unless noted, calls come from the whole dose curve; as a rule, active = well fitted curve in the direction sought with a large enough effect; inconclusive = small, poorly fitted or top-dose-only effect, or another doubt; inactive = no such curve, though single readings can be large; an effect the other way counts as inactive or inconclusive. Unless noted, % is set by controls: 0 for no effect and ±100 for the full control effect; potency is the fitted concentration of half-maximal effect.

SMILES | AMA1-RON2 inh | AmpC inh detg | AmpC no deterg | Sm TGR block | RE007 growth inh
COc1ccc(N2CCN(C(=O)/C=C/c3ccco3)CC2)cc1 | 13% | ? | 1% | 18µM* | -4%
COc1ccc2ccccc2c1C(=O)/C=C\c1ccoc1 | ? | 7% | -39% | 22µM* | -20%
CN1CCN(C(=O)c2ccc(CS(=O)(=O)c3c(Cl)cccc3Cl)o2)CC1 | 16% | -6% | -34% | -10% | 4%
COC(=O)c1cc(NC(=O)CC2C(=O)OCCN2Cc2ccccc2)cc(C(=O)OC)c1 (stereo not given) | · | -3% | · | -34% | ·
C#CCNC(=O)C1=C[C@H](c2cn(C(C)=O)c3ccccc23)C[C@H](OCc2ccc(CO)cc2)O1 | -11% | -7% | 174% | ? | -6%
Cc1ccc2c(c1)NC(=O)C(CC(=O)NCCCN1CCCCC1)O2 (stereo not given) | -5% | ? | 0% | 100µM* | -5%
O=C(CNC(=O)c1ccco1)NCC(=O)OCc1cccc(Cl)c1 | 6% | -9% | -5% | -45% | 8%
Cc1c(Cl)cccc1NC(=O)Cn1c(CCC(=O)O)ccc1-c1ccc(Cl)cc1 | -6% | -13% | -22% | -8% | 0%
O=C(CN1C(=O)CC(c2ccco2)Sc2ccccc21)NCC1CCCO1 (stereo not given) | -5% | -1% | 43% | 13µM* | -15%
O=C(CSc1nnc(-c2ccncc2)n1-c1ccccc1)Nc1ccc(Br)cc1 | · | -5% | · | -1% | ·
O=C(c1ccc2c(c1)N(Cc1c(F)cccc1Cl)C(=O)c1ccccc1S2)N1CCCC1 | · | 1% | · | 8% | ·
c1ccc(CN=C2NN=C(c3ccccc3)CS2)cc1 | 33% | -7% | ? | -17% | -10%
Cc1csc(C(=O)O)c1NC(=O)c1ccc(F)cc1 | 9% | -3% | -9% | 89µM* | 4%
COCCCNC(=S)Nc1ccc(C)cc1[N+](=O)[O-] | -10% | -14% | -21% | 45µM* | 6%
CCOc1cc(/C=N/Nc2nnc(C)n2N)ccc1O | 63% | 13% | -4% | 50µM* | 7%
CCCNC(=O)c1ccc(S(=O)(=O)c2ccc(OC)cc2)c([N+](=O)[O-])c1 | -5% | 2% | -39% | 2.2µM* | -7%
O=C1C(=O)N(C2CCN(C(=O)c3ccc(F)cc3)CC2)CCN1Cc1ccc(F)cc1 | · | 1% | · | -2% | ·
COc1ccc(/C=C/C2=CC(C)(C)NC(=S)N2)cc1OC | 22% | 3% | -28% | 2.8µM* | 3%
O=C(NCc1ccco1)/C(=C/C=C/c1ccccc1)NC(=O)c1ccco1 | -2% | -2% | -27% | 25µM* | 4%
COc1ccc(NC(=O)CN(C)S(=O)(=O)c2ccc3[nH]c4c(c3c2)CCCC4)cc1Cl | · | 4% | · | 0% | ·
CCc1ccc(NC(=O)CSC2=Nc3ccccc3C3=NC(CC(=O)NCc4cccs4)C(=O)N23)cc1 (stereo not given) | · | 0% | · | 4% | ·
O=C(CCCCn1c(=O)c2ccccc2n(Cc2ccccc2F)c1=O)NCc1ccc2c(c1)OCO2 | · | 13% | · | 0% | ·
COc1ccc(CN2CCC(N3CC(C)OC(C)C3)CC2)c(OC)c1OC (stereo not given) | 13µM* | ? | -11% | -8% | -2%
CC(C)(C)NC(=O)C(c1cc2ccccc2o1)n1c(=O)c(-c2ccccc2)nc2ccccc21 (stereo not given) | -2% | · | · | · | 4%
COc1ccccc1C(=O)n1nc(-c2ccccc2)nc1NCc1ccc(Cl)cc1 | · | -4% | · | 0% | ·
SMILES | AMA1-RON2 inh | AmpC inh detg | AmpC no deterg | Sm TGR block | RE007 growth inh
COc1cc(/C=N/NC(=O)C(Cc2c[nH]c3ccccc23)NC(=O)OCc2ccccc2)cc([N+](=O)[O-])c1O (stereo not given) | 1% | -6% | 10µM* | -12% | 2%
COCCNC(=O)CN1C(=O)COc2ccc(S(=O)(=O)N3CCCC3)cc21 | · | -21% | · | -11% | ·
O=C(NCCc1ccc(Cl)cc1)c1ccc(CS(=O)Cc2cccc(Cl)c2)o1 (stereo not given) | · | -1% | · | ? | ·
COc1ccc(N2C(=O)NC(=O)/C(=C\c3ccccc3[N+](=O)[O-])C2=O)cc1 | -3% | -4% | -24% | 16µM* | -13%
CC(=O)c1ccc(NC(=S)N2C(C)CCCC2C)cc1 (stereo not given) | · | -3% | -1% | 35µM* | ·
CCOC(=O)CSC1=NC(=O)CS1 | 11% | 8% | -13% | 32µM* | -22%
COc1ccc(CCNC(=O)CCn2c(=O)c3ccccc3n(CC(=O)Nc3cccc(C)c3)c2=O)cc1OC | · | 12% | · | 14% | ·
CCOC(=O)c1[nH]c2ccccc2c1NC(=O)c1ccc(S(=O)(=O)N(C)C)cc1 | -5% | ? | 0% | 0% | -4%
CCOc1ccc(CNC(=O)c2oc3c(c2C)-c2nn(Cc4cccc(Cl)c4)cc2CC3)cc1 | · | 21% | · | ? | ·
COC(=O)c1cscc1S(=O)(=O)Cc1ccccc1 | 3% | -15% | -13% | 10µM* | 6%
NC(=O)N/N=C/C=C/c1ccccc1 | 4% | -5% | -12% | · | 7%
CCC(c1c(C)[nH]oc1=O)c1c(C)[nH]oc1=O | -1% | 1% | 3% | 25µM* | -1%
CN1C(=O)CC(c2ccco2)Sc2ccccc21 (stereo not given) | 13% | ? | -2% | 40µM* | -2%
COc1cccc(/C(O)=C/c2nc3ccc(C(=O)NCCc4cccc(C)c4)cc3[nH]c2=O)c1 | 120% | ? | 11µM* | -9% | -2%
O=[N+]([O-])c1cc(C(F)(F)F)ccc1NC1CCN(Cc2ccccc2)C1 (stereo not given) | -26% | 5% | 67% | -26% | -6%
